# Numbering of substitutions follows the chain as printed.
# Experiments:
# Assay in all cases: PBM; 200 nM protein, PBS
# Settings in all cases: dsDNA, one strand shown
# SHOX [1] = molecular target: SHOX (Homo sapiens, UniProt O15266 103-189)
# HOXA2 [2] = molecular target: HOXA2 (Homo sapiens, UniProt O43364 129-215, R185T)
# SHOX [3] = molecular target: SHOX (Homo sapiens, UniProt O15266 103-189, R173C)
# HOXA2 [4] = molecular target: HOXA2 (Homo sapiens, UniProt O43364 129-215, R185K)
# HOXA2 [5] = molecular target: HOXA2 (Homo sapiens, UniProt O43364 129-215, Y150S)
# Chain of HOXA2 (Homo sapiens, UniProt O43364 129-215, Y150S) (O43364 129-215 Y150S): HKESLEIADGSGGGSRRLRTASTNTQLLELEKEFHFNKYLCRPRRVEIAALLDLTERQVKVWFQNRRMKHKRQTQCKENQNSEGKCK
# HOXA2 [6] = molecular target: HOXA2 (Homo sapiens, UniProt O43364 129-215)
# Chain of HOXA2 (Homo sapiens, UniProt O43364 129-215) (O43364 129-215): as the sequence (O43364 129-215 Y150S) above, with S22Y counted along it
# HOXB9 [7] = molecular target: HOXB9 (Homo sapiens, UniProt P17482 171-250)
# Chain of HOXB9 (Homo sapiens, UniProt P17482 171-250) (P17482 171-250): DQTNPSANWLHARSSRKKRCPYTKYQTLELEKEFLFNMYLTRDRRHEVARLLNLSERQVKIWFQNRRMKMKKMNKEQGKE
# HOXB9 [8] = molecular target: HOXB9 (Homo sapiens, UniProt P17482 171-250, R186Q)
# Chain of HOXB9 (Homo sapiens, UniProt P17482 171-250, R186Q) (P17482 171-250 R186Q): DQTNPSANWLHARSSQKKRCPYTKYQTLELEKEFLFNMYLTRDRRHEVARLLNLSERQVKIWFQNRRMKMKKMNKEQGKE
# PAX4 [9] = molecular target: T1, PAX4 (Homo sapiens, UniProt O43316 9-242, R200K)
# T1 sequence: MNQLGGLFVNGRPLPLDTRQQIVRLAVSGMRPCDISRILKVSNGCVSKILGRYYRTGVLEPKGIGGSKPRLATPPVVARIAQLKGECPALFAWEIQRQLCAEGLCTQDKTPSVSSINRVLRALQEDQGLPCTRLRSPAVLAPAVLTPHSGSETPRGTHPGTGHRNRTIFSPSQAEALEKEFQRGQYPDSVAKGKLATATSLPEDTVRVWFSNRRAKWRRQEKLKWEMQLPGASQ
# PAX4 [10] = molecular target: T2, PAX4 (Homo sapiens, UniProt O43316 9-242)
# T2 sequence: T1 sequence with K192R
# PAX4 [11] = molecular target: T3, PAX4 (Homo sapiens, UniProt O43316 9-242, R200Q)
# T3 sequence: T1 sequence with K192Q
# PAX4 [12] = molecular target: T4, PAX4 (Homo sapiens, UniProt O43316 9-242, F177V)
# T4 sequence: T1 sequence with F169V, K192R
# PAX4 [13] = molecular target: T5, PAX4 (Homo sapiens, UniProt O43316 9-242, F177Y)
# T5 sequence: T1 sequence with F169Y, K192R
# PAX4 [14] = molecular target: T6, PAX4 (Homo sapiens, UniProt O43316 9-242, R227W)
# T6 sequence: T1 sequence with K192R, R219W
# ALX1 [15] = molecular target: ALX1 (Homo sapiens, UniProt Q15699 118-204, L144V)
# Chain of ALX1 (Homo sapiens, UniProt Q15699 118-204, L144V) (Q15699 118-204 L144V): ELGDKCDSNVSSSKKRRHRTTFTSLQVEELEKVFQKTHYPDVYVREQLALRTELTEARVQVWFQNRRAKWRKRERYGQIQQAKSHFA
# ALX1 [16] = molecular target: ALX1 (Homo sapiens, UniProt Q15699 118-204, L144R)
# Chain of ALX1 (Homo sapiens, UniProt Q15699 118-204, L144R) (Q15699 118-204 L144R): as the sequence (Q15699 118-204 L144V) above, with V27R counted along it
# HESX1 [17] = molecular target: HESX1 (Homo sapiens, UniProt Q9UBX0 95-180, R109Q)
# Chain of HESX1 (Homo sapiens, UniProt Q9UBX0 95-180, R109Q) (Q9UBX0 95-180 R109Q): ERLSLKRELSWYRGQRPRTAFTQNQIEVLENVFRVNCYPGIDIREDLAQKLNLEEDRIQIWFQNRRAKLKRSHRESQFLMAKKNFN
# PROP1 = PROP1 (Homo sapiens, UniProt O75360 56-141, R99H)
# Chain of PROP1 (O75360 56-141 R99H): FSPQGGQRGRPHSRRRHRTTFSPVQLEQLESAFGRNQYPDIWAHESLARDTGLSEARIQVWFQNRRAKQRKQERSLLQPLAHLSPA
# HESX1 [18] = molecular target: HESX1 (Homo sapiens, UniProt Q9UBX0 95-180, P111T)
# Chain of HESX1 (Homo sapiens, UniProt Q9UBX0 95-180, P111T) (Q9UBX0 95-180 P111T): as the sequence (Q9UBX0 95-180 R109Q) above, with Q15R, P17T counted along it
# ALX1 [19] = molecular target: ALX1 (Homo sapiens, UniProt Q15699 118-204)
# Chain of ALX1 (Homo sapiens, UniProt Q15699 118-204) (Q15699 118-204): as the sequence (Q15699 118-204 L144V) above, with V27L counted along it
# MSX2 [20] = molecular target: MSX2 (Homo sapiens, UniProt P35548 130-214, R199I)
# Chain of MSX2 (Homo sapiens, UniProt P35548 130-214, R199I) (P35548 130-214 R199I): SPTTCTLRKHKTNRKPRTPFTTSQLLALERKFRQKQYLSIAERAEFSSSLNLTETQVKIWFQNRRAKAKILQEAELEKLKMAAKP
# MSX2 [21] = molecular target: MSX2 (Homo sapiens, UniProt P35548 130-214)
# Chain of MSX2 (Homo sapiens, UniProt P35548 130-214) (P35548 130-214): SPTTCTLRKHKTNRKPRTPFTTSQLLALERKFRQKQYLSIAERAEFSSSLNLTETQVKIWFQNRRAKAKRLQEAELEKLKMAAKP
# MSX2 [22] = molecular target: MSX2 (Homo sapiens, UniProt P35548 130-214, F161Y)
# Chain of MSX2 (Homo sapiens, UniProt P35548 130-214, F161Y) (P35548 130-214 F161Y): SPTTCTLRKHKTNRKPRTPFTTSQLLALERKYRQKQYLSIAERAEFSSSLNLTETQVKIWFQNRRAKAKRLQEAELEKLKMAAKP
# PITX2 = PITX2 (Homo sapiens, UniProt Q99697 72-157)
# PRRX1 [23] = molecular target: PRRX1 (Homo sapiens, UniProt P54821 80-166, F113S)
# Chain of PRRX1 (Homo sapiens, UniProt P54821 80-166, F113S) (P54821 80-166 F113S): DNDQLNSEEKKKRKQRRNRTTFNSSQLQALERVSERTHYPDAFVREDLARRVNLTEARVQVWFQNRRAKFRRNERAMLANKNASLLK
# PRRX1 [24] = molecular target: PRRX1 (Homo sapiens, UniProt P54821 80-166)
# Chain of PRRX1 (Homo sapiens, UniProt P54821 80-166) (P54821 80-166): as the sequence (P54821 80-166 F113S) above, with S34F counted along it
# HOXC10 [25] = molecular target: HOXC10 (Homo sapiens, UniProt Q9NYD6 254-340)
# Chain of HOXC10 (Homo sapiens, UniProt Q9NYD6 254-340) (Q9NYD6 254-340): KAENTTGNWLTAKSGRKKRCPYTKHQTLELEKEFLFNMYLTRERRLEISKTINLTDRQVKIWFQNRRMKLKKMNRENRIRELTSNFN
# HOXD13 [26] = molecular target: HOXD13 (Homo sapiens, UniProt P35453 263-343, T313R)
# Chain of HOXD13 (Homo sapiens, UniProt P35453 263-343, T313R) (P35453 263-343 T313R): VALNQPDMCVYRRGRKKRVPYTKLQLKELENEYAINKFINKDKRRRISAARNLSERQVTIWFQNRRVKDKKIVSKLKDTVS
# HOXD13 [27] = molecular target: HOXD13 (Homo sapiens, UniProt P35453 263-343)
# Chain of HOXD13 (Homo sapiens, UniProt P35453 263-343) (P35453 263-343): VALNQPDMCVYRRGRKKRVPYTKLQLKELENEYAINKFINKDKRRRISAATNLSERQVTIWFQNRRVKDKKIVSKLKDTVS
# HOXC10 [28] = molecular target: HOXC10 (Homo sapiens, UniProt Q9NYD6 254-340, K271E)
# Chain of HOXC10 (Homo sapiens, UniProt Q9NYD6 254-340, K271E) (Q9NYD6 254-340 K271E): as the sequence (Q9NYD6 254-340) above, with K18E counted along it
# HOXD13 [29] = molecular target: HOXD13 (Homo sapiens, UniProt P35453 263-343, T313A)
# Chain of HOXD13 (Homo sapiens, UniProt P35453 263-343, T313A) (P35453 263-343 T313A): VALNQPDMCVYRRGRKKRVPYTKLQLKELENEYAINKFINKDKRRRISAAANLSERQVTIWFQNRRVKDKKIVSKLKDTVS
# Chain of SHOX (Homo sapiens, UniProt O15266 103-189, R173C) (O15266 103-189 R173C): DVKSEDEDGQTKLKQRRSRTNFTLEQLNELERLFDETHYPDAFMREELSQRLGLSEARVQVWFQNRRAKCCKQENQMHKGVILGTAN
# Chain of SHOX (Homo sapiens, UniProt O15266 103-189) (O15266 103-189): as the sequence (O15266 103-189 R173C) above, with C71R counted along it
# Chain of HOXA2 (Homo sapiens, UniProt O43364 129-215, R185K) (O43364 129-215 R185K): as the sequence (O43364 129-215 Y150S) above, with S22Y, R57K counted along it
# Chain of HOXA2 (Homo sapiens, UniProt O43364 129-215, R185T) (O43364 129-215 R185T): as the sequence (O43364 129-215 Y150S) above, with S22Y, R57T counted along it
sequence,measurement,setting,value
CGCCCGAC,binding signal,SHOX [1],"7.09 upbm affinity estimate (log intensity, higher = more binding, comparable within an allelic series)"
same,binding signal,HOXA2 [2],"7.5 upbm affinity estimate (log intensity, higher = more binding, comparable within an allelic series)"
same,binding signal,SHOX [3],"7.2 upbm affinity estimate (log intensity, higher = more binding, comparable within an allelic series)"
same,binding signal,HOXA2 [4],"10.3 upbm affinity estimate (log intensity, higher = more binding, comparable within an allelic series)"
same,binding signal,HOXA2 [5],"10.6 upbm affinity estimate (log intensity, higher = more binding, comparable within an allelic series)"
same,binding signal,HOXA2 [6],"7.16 upbm affinity estimate (log intensity, higher = more binding, comparable within an allelic series)"
GTACAATA,binding signal,SHOX [1],"8.08 upbm affinity estimate (log intensity, higher = more binding, comparable within an allelic series)"
same,binding signal,HOXB9 [7],"9.8 upbm affinity estimate (log intensity, higher = more binding, comparable within an allelic series)"
same,binding signal,HOXB9 [8],"9.79 upbm affinity estimate (log intensity, higher = more binding, comparable within an allelic series)"
CGCCTCCC,binding signal,SHOX [1],"7 upbm affinity estimate (log intensity, higher = more binding, comparable within an allelic series)"
same,binding signal,PAX4 [9],"9.2 upbm affinity estimate (log intensity, higher = more binding, comparable within an allelic series)"
same,binding signal,PAX4 [10],"9.23 upbm affinity estimate (log intensity, higher = more binding, comparable within an allelic series)"
same,binding signal,PAX4 [11],"9.17 upbm affinity estimate (log intensity, higher = more binding, comparable within an allelic series)"
same,binding signal,SHOX [3],"6.98 upbm affinity estimate (log intensity, higher = more binding, comparable within an allelic series)"
same,binding signal,PAX4 [12],"9.03 upbm affinity estimate (log intensity, higher = more binding, comparable within an allelic series)"
same,binding signal,PAX4 [13],"9.1 upbm affinity estimate (log intensity, higher = more binding, comparable within an allelic series)"
same,binding signal,PAX4 [14],"9.17 upbm affinity estimate (log intensity, higher = more binding, comparable within an allelic series)"
AATTAGGG,binding signal,SHOX [1],"11.7 upbm affinity estimate (log intensity, higher = more binding, comparable within an allelic series)"
same,binding signal,PAX4 [9],"11.6 upbm affinity estimate (log intensity, higher = more binding, comparable within an allelic series)"
same,binding signal,PAX4 [10],"12.2 upbm affinity estimate (log intensity, higher = more binding, comparable within an allelic series)"
same,binding signal,ALX1 [15],"11.4 upbm affinity estimate (log intensity, higher = more binding, comparable within an allelic series)"
same,binding signal,PAX4 [11],"11.8 upbm affinity estimate (log intensity, higher = more binding, comparable within an allelic series)"
same,binding signal,SHOX [3],"9.29 upbm affinity estimate (log intensity, higher = more binding, comparable within an allelic series)"
same,binding signal,ALX1 [16],"10.8 upbm affinity estimate (log intensity, higher = more binding, comparable within an allelic series)"
same,binding signal,PAX4 [12],"10.3 upbm affinity estimate (log intensity, higher = more binding, comparable within an allelic series)"
same,binding signal,PAX4 [13],"10.8 upbm affinity estimate (log intensity, higher = more binding, comparable within an allelic series)"
same,binding signal,HESX1 [17],"8.69 upbm affinity estimate (log intensity, higher = more binding, comparable within an allelic series)"
same,binding signal,PROP1,"10.9 upbm affinity estimate (log intensity, higher = more binding, comparable within an allelic series)"
same,binding signal,HESX1 [18],"10.1 upbm affinity estimate (log intensity, higher = more binding, comparable within an allelic series)"
same,binding signal,PAX4 [14],"10.8 upbm affinity estimate (log intensity, higher = more binding, comparable within an allelic series)"
same,binding signal,ALX1 [19],"12 upbm affinity estimate (log intensity, higher = more binding, comparable within an allelic series)"
CGGACAGC,binding signal,SHOX [1],"7.13 upbm affinity estimate (log intensity, higher = more binding, comparable within an allelic series)"
same,binding signal,PAX4 [9],"9.47 upbm affinity estimate (log intensity, higher = more binding, comparable within an allelic series)"
same,binding signal,PAX4 [10],"9.43 upbm affinity estimate (log intensity, higher = more binding, comparable within an allelic series)"
same,binding signal,MSX2 [20],"9.52 upbm affinity estimate (log intensity, higher = more binding, comparable within an allelic series)"
same,binding signal,ALX1 [15],"6.29 upbm affinity estimate (log intensity, higher = more binding, comparable within an allelic series)"
same,binding signal,PAX4 [11],"9.47 upbm affinity estimate (log intensity, higher = more binding, comparable within an allelic series)"
same,binding signal,SHOX [3],"7.17 upbm affinity estimate (log intensity, higher = more binding, comparable within an allelic series)"
same,binding signal,ALX1 [16],"6.43 upbm affinity estimate (log intensity, higher = more binding, comparable within an allelic series)"
same,binding signal,PAX4 [12],"9.4 upbm affinity estimate (log intensity, higher = more binding, comparable within an allelic series)"
same,binding signal,MSX2 [21],"9.55 upbm affinity estimate (log intensity, higher = more binding, comparable within an allelic series)"
same,binding signal,PAX4 [13],"9.46 upbm affinity estimate (log intensity, higher = more binding, comparable within an allelic series)"
same,binding signal,MSX2 [22],"9.53 upbm affinity estimate (log intensity, higher = more binding, comparable within an allelic series)"
same,binding signal,PAX4 [14],"9.46 upbm affinity estimate (log intensity, higher = more binding, comparable within an allelic series)"
same,binding signal,ALX1 [19],"6.5 upbm affinity estimate (log intensity, higher = more binding, comparable within an allelic series)"
CAGCGCAG,binding signal,SHOX [1],"7.11 upbm affinity estimate (log intensity, higher = more binding, comparable within an allelic series)"
same,binding signal,PAX4 [9],"9.32 upbm affinity estimate (log intensity, higher = more binding, comparable within an allelic series)"
same,binding signal,PAX4 [10],"9.29 upbm affinity estimate (log intensity, higher = more binding, comparable within an allelic series)"
same,binding signal,PAX4 [11],"9.39 upbm affinity estimate (log intensity, higher = more binding, comparable within an allelic series)"
same,binding signal,PITX2,"8.17 upbm affinity estimate (log intensity, higher = more binding, comparable within an allelic series)"
same,binding signal,SHOX [3],"7.22 upbm affinity estimate (log intensity, higher = more binding, comparable within an allelic series)"
same,binding signal,PAX4 [12],"9.38 upbm affinity estimate (log intensity, higher = more binding, comparable within an allelic series)"
same,binding signal,PAX4 [13],"9.36 upbm affinity estimate (log intensity, higher = more binding, comparable within an allelic series)"
same,binding signal,PAX4 [14],"9.48 upbm affinity estimate (log intensity, higher = more binding, comparable within an allelic series)"
CGAACCGC,binding signal,SHOX [1],"7.29 upbm affinity estimate (log intensity, higher = more binding, comparable within an allelic series)"
same,binding signal,PRRX1 [23],"9.29 upbm affinity estimate (log intensity, higher = more binding, comparable within an allelic series)"
same,binding signal,SHOX [3],"7.2 upbm affinity estimate (log intensity, higher = more binding, comparable within an allelic series)"
same,binding signal,PRRX1 [24],"9.38 upbm affinity estimate (log intensity, higher = more binding, comparable within an allelic series)"
CGGGGGGC,binding signal,SHOX [1],"7.33 upbm affinity estimate (log intensity, higher = more binding, comparable within an allelic series)"
same,binding signal,PAX4 [9],"9.22 upbm affinity estimate (log intensity, higher = more binding, comparable within an allelic series)"
same,binding signal,PAX4 [10],"9.41 upbm affinity estimate (log intensity, higher = more binding, comparable within an allelic series)"
same,binding signal,MSX2 [20],"9.61 upbm affinity estimate (log intensity, higher = more binding, comparable within an allelic series)"
same,binding signal,PAX4 [11],"9.12 upbm affinity estimate (log intensity, higher = more binding, comparable within an allelic series)"
same,binding signal,SHOX [3],"7 upbm affinity estimate (log intensity, higher = more binding, comparable within an allelic series)"
same,binding signal,PAX4 [12],"8.99 upbm affinity estimate (log intensity, higher = more binding, comparable within an allelic series)"
same,binding signal,MSX2 [21],"9.76 upbm affinity estimate (log intensity, higher = more binding, comparable within an allelic series)"
same,binding signal,PAX4 [13],"9.11 upbm affinity estimate (log intensity, higher = more binding, comparable within an allelic series)"
same,binding signal,MSX2 [22],"9.77 upbm affinity estimate (log intensity, higher = more binding, comparable within an allelic series)"
same,binding signal,PAX4 [14],"9.12 upbm affinity estimate (log intensity, higher = more binding, comparable within an allelic series)"
CCTTGCCC,binding signal,SHOX [1],"7.09 upbm affinity estimate (log intensity, higher = more binding, comparable within an allelic series)"
same,binding signal,HOXA2 [2],"7.28 upbm affinity estimate (log intensity, higher = more binding, comparable within an allelic series)"
same,binding signal,SHOX [3],"7.14 upbm affinity estimate (log intensity, higher = more binding, comparable within an allelic series)"
same,binding signal,HOXA2 [4],"10.4 upbm affinity estimate (log intensity, higher = more binding, comparable within an allelic series)"
same,binding signal,HOXA2 [5],"10.4 upbm affinity estimate (log intensity, higher = more binding, comparable within an allelic series)"
same,binding signal,HOXA2 [6],"7.27 upbm affinity estimate (log intensity, higher = more binding, comparable within an allelic series)"
CCCTTCGA,binding signal,SHOX [1],"6.95 upbm affinity estimate (log intensity, higher = more binding, comparable within an allelic series)"
same,binding signal,HOXC10 [25],"10 upbm affinity estimate (log intensity, higher = more binding, comparable within an allelic series)"
same,binding signal,HOXD13 [26],"9.49 upbm affinity estimate (log intensity, higher = more binding, comparable within an allelic series)"
same,binding signal,SHOX [3],"7.13 upbm affinity estimate (log intensity, higher = more binding, comparable within an allelic series)"
same,binding signal,HOXD13 [27],"9.43 upbm affinity estimate (log intensity, higher = more binding, comparable within an allelic series)"
same,binding signal,HOXC10 [28],"10.1 upbm affinity estimate (log intensity, higher = more binding, comparable within an allelic series)"
same,binding signal,HOXD13 [29],"9.48 upbm affinity estimate (log intensity, higher = more binding, comparable within an allelic series)"
GATATGTA,binding signal,SHOX [1],"8.18 upbm affinity estimate (log intensity, higher = more binding, comparable within an allelic series)"
same,binding signal,HOXB9 [7],"9.76 upbm affinity estimate (log intensity, higher = more binding, comparable within an allelic series)"
same,binding signal,SHOX [3],"7.81 upbm affinity estimate (log intensity, higher = more binding, comparable within an allelic series)"
GCCTTGCC,binding signal,SHOX [1],"7.17 upbm affinity estimate (log intensity, higher = more binding, comparable within an allelic series)"
same,binding signal,MSX2 [20],"9.62 upbm affinity estimate (log intensity, higher = more binding, comparable within an allelic series)"
same,binding signal,SHOX [3],"7.18 upbm affinity estimate (log intensity, higher = more binding, comparable within an allelic series)"
same,binding signal,MSX2 [21],"9.57 upbm affinity estimate (log intensity, higher = more binding, comparable within an allelic series)"
same,binding signal,MSX2 [22],"9.57 upbm affinity estimate (log intensity, higher = more binding, comparable within an allelic series)"

# — publication PMC11006913
